Drawing on PubChem BioAssay (EPA / NIEHS), this text covers outcome and AC50 for 40 compounds.

As usually defined, the AC50 is the concentration at which the activity in the assay is half-maximal.

SMILES strings stand for the structures. Activity calls are given as the source filed them. How the source made its calls: active means hit-call score of the fitted dose curve at least 0.9, where 1 is the maximum; inactive means score below 0.9.

This assay can be described thus: ATG_NRF2_ARE_CIS: Attagene CIS-FACTORIAL HepG2 Assay for human Nuclear Factor Erythroid 2 Related Factor 2 (NFR2) response to Antioxidant Response Elements (ARE) (AID 2282992). As to conditions: HepG2 Attagene ARE/NRF2 reporter, transcription factor activity; actives raise or lower the signal. On the procedure: ATG_CIS is a cell-based, multiplexed-readout assay that uses HepG2, a human liver cell line, with measurements taken at 24 hours after chemical dosing in a 24-well plate.ATG_NRF2_ARE_CIS is one of 52 assay component(s) measured or calculated from the ATG_CIS assay. It is designed to make measurements of mRNA induction, a form of inducible reporter, as detected with fluorescence intensity signals by Reverse transcription polymerase chain reaction (RT-PCR) and Capillary electrophoresis technology.Data from the assay component ATG_NRF2_ARE_CIS was analyzed into 1 assay endpoint. This assay endpoint, ATG_NRF2_ARE_CIS, was analyzed with bidirectional fitting relative to DMSO as the negative control and baseline of activity. Using a type of inducible reporter, measures of mRNA for gain or loss-of-signal activity can be used to understand the reporter gene at the transcription factor-level as they relate to the gene NFE2L2. Furthermore, this assay endpoint can be referred to as a primary readout, because this assay has produced multiple assay endpoints where this one serves a reporter gene function. To generalize the intended target to other relatable targets, this assay endpoint is annotated to the dna binding intended target family, where the subfamily is basic leucine zipper.
Human liver HepG2 cells are transiently transfected with multiple reporter transcription units (MRTUs) in 6-well plates using FuGene 6 reagent (Roche; 3 ml FuGene/1 mg DNA). The MRTU constructs are regulated by a cis-regulating element (promoter). […] A major difference between the CIS and TRANS system is that in CIS activities of endogenous TFs are measured, whereas the TRANS assay evaluates changes in activities of exogenous, chimeric NR-Gal4 proteins. […] At the end of 24 hour incubation, total RNA was isolated using TriZol reagent (Invitrogen). The isolated RNA is then reverse-transcribed using oligo(dT) primer and Mo-MLV reverse transcriptase (Invitrogen) with DNAse I (Ambion) treatment for 30 min. The one-tenth of the produced cDNA was amplified by PCR using Taq DNA polymerase (Invitrogen) and two reporter sequence-specific primers. The PCR products were fluorescently labeled by primer extension with 6-arboxyfluorescein (6-FAM) 5'-labeled reporter sequence-specific primer (2 min at 95 C, 20 s at 68 C and 10 min at 72 C) and these products were digested with 5U of HpaI (New England Biolabs) for 2h at 37 C. The fragments were purified using Qiaquick PCR columns (Qiagen), analyzed on an ABI 3130xL genetic analyzer (Applied Biosystems) with peak positions identified by using a set of X-rhodamine (ROX)-labeled MapMarker1000 molecular weight standards (BioVentures). The raw capillary electrophoresis data was processed using Attagraph software (Attagene).
For `CC1CC(OC(=O)c2ccccc2O)CC(C)(C)C1` (stereo not given), the compound was called inactive. With `OCCN1CCNCC1`, the call was inactive. Take `CCCCCCOC(=O)CC`: the compound was classed as inactive. In the case of `CC(C)(C)c1cc(CCC(=O)NN)cc(C(C)(C)C)c1O`, the compound was classed as inactive. The same measure, in the same setting: then `O=C(O)c1ccc(C(=O)O)cc1`, with “inactive”. In the case of `C=CC(=O)NCOCC(C)C`, the AC50 was 54.6 µM (active).

`O=C(O)Cc1cccc2ccccc12`: the outcome was inactive. As to `CCCC(=O)OCCC(C)CCC=C(C)C` (stereo not given), the AC50 was 78.7 µM (active). With `O=C1CCc2ccccc2O1`, the outcome was inactive. Still for that read-out and setting: then `Sc1nc(S)nc(S)n1`, with “inactive”. Take `CCCCCCCCCCCCN`: the AC50 was 17.8 µM (active). As for `Cc1cc(C2(c3cc(C)c(O)cc3C)OS(=O)(=O)c3ccccc32)c(C)cc1O`, the compound was classed as inactive. Turning to `CO[Si](C)(OC)c1ccccc1`, the AC50 was 16.2 µM (active). `CNCCCC12CCC(c3ccccc31)c1ccccc12`: the outcome was inactive. Consider `CC1(C)[C@@H]2CC[C@@]1(C)[C@H](O)C2`, for which the call was inactive. For `Cc1ccc(C=O)s1`, the compound was called inactive. As for `c1ccc2[nH]ccc2c1`, the outcome was inactive. Regarding `CC(C)c1ccc(C(C)C)cc1`, the AC50 is 162 µM (active). For `Clc1cccc(Cl)n1`, the call was inactive. On the same count and under the same terms, then `S=C(S)NCCNC(=S)S`, with “inactive”; and `CC(C)=CCC[C@](C)(O)[C@@H]1CC=C(C)CC1`, with “inactive”. On to `C=CCOC(=O)CCC1CCCCC1`, for which the outcome was inactive.

As to `CC(C=O)Cc1ccc(C(C)C)cc1` (stereo not given), the compound was called inactive. Same read-out and setting: then `CC(=O)OCc1ccc2c(c1)OCO2`, with “inactive”; and `COC(=O)C1=C(C)NC(C)=C(C(=O)OCCN(C)Cc2ccccc2)C1c1cccc([N+](=O)[O-])c1` (stereo not given), with “inactive”; and `Cc1cccc(C)c1C`, with “inactive”.

`O=C(O)CCSCCC(=O)O`: the compound was classed as inactive.

As for `CCCCCCCCC=O`, the compound was called inactive. As for `O=C[C@H](O)[C@H](O)[C@H](O)CO`, the compound was classed as inactive. For the compound `OC1OC[C@@H](O)[C@H](O)[C@H]1O` (stereo not given in full), the compound was classed as inactive. For `OCCCCCO`, the outcome was inactive. Still for that read-out and setting: then `CCCC(=O)c1cc(O)c(O)cc1O`, with “inactive”; and `CCO[Si](CCCS)(OCC)OCC`, with “inactive”; and `OC1C(O)C(O)C(O)C(O)C1O` (stereo not given), with “inactive”.

Regarding `CC(=O)c1c(C)cc(C(C)(C)C)cc1C`, the compound was classed as inactive. Regarding `Cc1ccc(C(=O)O)o1`, the compound was called inactive. The same measure, in the same setting: then `CN1Cc2c(N)cccc2C(c2ccccc2)C1` (stereo not given), with “inactive”. For the compound `CC(=O)OCC=Cc1ccccc1`, the AC50 was 34.9 µM (active). With `O=C(O)CCCCCCCCCCC(=O)O`, the compound was classed as inactive. For `CC(C)c1cccc(O)c1`, the call was inactive.
